Compound activity deposited in PubChem BioAssay by National Center for Advancing Translational Sciences (NCATS).
A selection: hits, their analogues and other compounds. The true share with any hit is near 2.7%.
HEK293 tox: cytotoxicity counter-screen for GLP-1 receptor inverse agonists; Potency, µM (top dose mostly 38.3 µM), without a hit: at the highest dose activity change, negative = inhibition, actives largely listed as inhibitors; HEK293 cAMP-luciferase reporter cells, luminescence, 24 h; AID 624418; 410,000 compounds, 0.13% hits;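 further: loss of luciferase light is scored as toxicity; on the % scale 0 is the no-effect control and ±100 the full control effect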
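Here, cytotoxicity is scored as loss of luminescence. The MLSMR collection was tested on cells seeded in medium containing 10% Nu serum, with a 24 hr compound exposure preceded by 12 hours of culture.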
GLP-1R agonist: GLP-1 receptor (human) agonism; P43220; HEK293 GLP-1R CRE-luciferase, luminescence, 4-6 h; cells express a hypersensitive GLP-1R form; Potency, µM (series often up to 45.6 µM), inactives show at the top dose activation, actives largely listed as activators; 380,000 compounds, 0.007% hits; further: % of control where 0% means no effect
IDH1 R132H inh: inhibitors of human mutant IDH1 R132H; IDH1-R132H enzyme, NADPH consumption, diaphorase/resazurin fluorescence; Potency, µM (titrated, usually from 76.6 µM), for the others: top-dose activity change, negative = inhibition, actives largely listed as inhibitors; 390,000 compounds, 0.093% hits; O75874; further: on the % scale 0 is the no-effect control and ±100 the full control effect; nearly all actives have a fitted effect of over 65% in size
Target sequence (O75874 whole entry R132H, stated change not applied): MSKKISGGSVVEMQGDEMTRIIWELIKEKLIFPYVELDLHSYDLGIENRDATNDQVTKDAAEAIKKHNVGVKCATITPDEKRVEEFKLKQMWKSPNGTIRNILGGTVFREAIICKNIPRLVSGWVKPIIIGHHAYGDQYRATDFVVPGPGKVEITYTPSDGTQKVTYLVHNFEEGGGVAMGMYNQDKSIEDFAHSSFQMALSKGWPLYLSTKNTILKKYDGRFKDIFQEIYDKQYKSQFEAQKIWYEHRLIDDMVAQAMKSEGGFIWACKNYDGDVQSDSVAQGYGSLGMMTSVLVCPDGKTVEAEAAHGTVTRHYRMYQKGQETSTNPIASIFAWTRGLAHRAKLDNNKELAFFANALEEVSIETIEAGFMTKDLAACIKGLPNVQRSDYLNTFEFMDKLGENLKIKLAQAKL
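IDH1-R132H (0.5 ug/mL) preincubated 30 min with compound, then NADPH (0.016 mM) and alpha-KG (2 mM) added; 80 min at RT, pH 7.5. Remaining NADPH coupled via diaphorase/resazurin to fluorescence (540/590 nm); concentration-response curves normalized to no-enzyme control.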
TrxR1 inh: blocks rat thioredoxin reductase 1 | O89049 | recombinant rTrxR1, NADPH fluorescence consumption, selenite substrate | Potency, µM (highest dose often 114 µM), for the others: at the top dose activity change, negative = inhibition, most hits filed as inhibitors | 390,000 compounds, 1% hits | AID 588453; further: on the % scale 0 is the no-effect control and ±100 the full control effect; nearly all actives have a fitted effect of over 65% in size
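Rat TrxR1 (90 nM in the dispensed reagent) was pre-reduced with 400 uM NADPH for 5 min at room temperature, then incubated with compound for 15 min. After 400 uM selenite was added, NADPH fluorescence (Ex 340/Em 450 nm) was followed for 8 min.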
TrxR1 substrate: is turned over as a substrate by rat TrxR1. purified TrxR1 substrate turnover, NADPH consumption readout. Potency, µM (top dose mostly 114 µM), inactives show top-dose activity change, negative = substrate turnover. 390,000 compounds, 0.01% hits. AID 588456; further: on the % scale 0 is the no-effect control and ±100 the full control effect; nearly all actives have a fitted effect of over 50% in size
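Rat TrxR1, dispensed at 90 nM, was prereduced with 400 uM NADPH (final) for 5 min at ~22 deg C, then incubated with compound 15 min before 400 uM selenite. A first-read NADPH fluorescence drop versus no-compound background flagged substrates.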
GLP-1R inv ag: inverse agonists of human GLP-1 receptor; HEK293 GLP-1R CRE-luciferase, luminescence, 24 h; GLP-1R form is constitutively active; P43220; Potency, µM (top dose mostly 38.3 µM), for the others: at the highest dose activity change, negative = inhibition, most hits filed as inhibitors; 410,000 compounds, 1.6% hits; further: on the % scale 0 is the no-effect control and ±100 the full control effect; nearly all actives have a fitted effect of over 55% in size
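Luminescence readout: a drop in cAMP-driven luciferase signal flags inverse agonism at a constitutively active GLP-1R stably expressed in HEK293. Compound exposure lasted 24 hr at 37 deg C, 5% CO2.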
The depositor's hits bear a star; ? = inconclusive; / = no result given; [ ] = dose if it differs, or a comment. The call rests on the fitted dose curve; in most records, active means well fitted curve in the direction sought with a large enough effect; inconclusive means small, poorly fitted or top-dose-only effect, or another doubt; inactive means no such curve, though single readings can be large; an effect the other way counts as inactive or inconclusive. Potency means the concentration at half of the fitted maximal effect.

SMILES	HEK293 tox	GLP-1R agonist	IDH1 R132H inh	TrxR1 inh	TrxR1 substrate	GLP-1R inv ag
COc1cc2c(cc1NC(=O)Nc1ccc(C)cc1)oc1ccccc12	-18.1%	-2.9%	1.6%	-10.8%	4.7%[57.1 µM]	1.78µM*
O=C(NC(=S)Nc1ccccc1)c1cccs1	?	12.1%	-1.3%	50.1µM*	3.9%	-28.5%
CCN1CCN(C(=O)CS(=O)Cc2nc(-c3cccc(C)c3)oc2C)CC1 (configuration not stated)	-1.7%	21.2%	2.7%	?	11.6%	-5.9%
Cc1cc[n+](C2CCCCC2)c2ccccc12	/	/	/	8.7%	-0.9%	/
CCCC(=O)NC(c1ccccc1Cl)c1c(O)ccc2ccccc12 (configuration not stated)	?	-14.7%	1.8%	10.1%	7.5%	7.08µM*
COc1ccc(NC(=O)CC2C(=O)N(Cc3ccccc3)C(=S)N2CCN2CCOCC2)cc1 (configuration not stated)	-5.9%[0.307 µM]	-1.5%	4.0%	5.3%[57.1 µM]	-15.4%	-11.5%[0.307 µM]
COc1cc(C(=O)O[C@H]2C/C(C)=C/CC[C@@]3(C)O[C@@H]3[C@H](O)[C@@H]2C(C)C)cc(OC)c1OC	6.3%	8.0%	19.9%	12.5%	2.0%	12.6µM*
Cc1ccc(S(=O)(=O)N2CCCCC2)cc1NC(=O)CNC(C)c1ccc(Cl)c(Cl)c1 (configuration not stated)	-16.5%	-5.4%	5.5%	3.0%	1.1%	2.82µM*
Cc1ccc(OCCn2c(C3CC(=O)N(Cc4ccc(F)cc4)C3)nc3ccccc32)c(C)c1 (configuration not stated)	?	/	4.1%	-0.2%	-12.1%	?
Cn1nc(-c2ccncc2)nc2c(=O)n(C)c(=O)nc1-2	/	/	/	20µM*	20µM*	/
O=C(CCCl)Nc1cccc2cccnc12	/	/	/	12.6µM*	8.8%	/
C/C=C(/C)C(=O)O[C@@H]1c2c(ccc3ccc(=O)oc23)O[C@@H]1C(C)(C)OC(=O)/C(C)=C\C	5.2%	-1.1%	3.7%	12.0%	13.3%	12.6µM*
CCc1cnc2c(c1SCc1c(F)cccc1Cl)c(=O)n(C)c(=O)n2C	3.8%	/	5.1%	15.2%[57.1 µM]	-0.9%[57.1 µM]	8.8%
Cc1ccccc1CN1CCN(S(=O)(=O)c2ccc(Cl)s2)CC1	-9.9%	0.7%	11.1%	-4.1%	-4.1%	10µM*
CNc1ccccc1C(C)(C)c1cc(-c2cccc(Br)c2)no1	-1.8%	18.3%	-18.9%	4.7%	1.5%	2.82µM*
Cc1ccc(C)c(N2CCN(S(=O)(=O)c3ccc4c(c3)OCCO4)CC2)c1	17.6%	-3.2%	-5.1%	-1.2%	-9.7%	?
S=C(NCc1ccccc1)Nc1cccc(Cl)c1	10µM*	-1.2%	1.5%	-15.4%	-13.3%	?
Cc1cnccn1	/	/	/	-10.5%	2.4%	/
Cc1ccc(C(=O)Nc2ncc([N+](=O)[O-])s2)cc1	-23.7%	-6.5%	25.1%	-29.8%	-20.2%	1.12µM*
COc1ccc(Br)cc1CNC(=O)c1cc(=O)[nH]c2ccc(S(=O)(=O)N3CCCCC3C)cc12 (configuration not stated)	-24.3%	/	14.9%	14.4%[57.1 µM]	0.6%[57.1 µM]	?
COc1ccc2c(c1)CC(N1CCN(C)CC1)c1cc(OC)ccc1S2 (configuration not stated)	?	8.9%	-3.5%	4.9%	1.6%	2.51µM*
Cc1ccc2c(NC(=S)NC(=O)c3ccccc3)cccc2n1	-3.8%	1.0%	-5.6%	79.4µM*	-21.8%	1.1%
CCc1nn(CC(=O)NCCCN(CC(C)C)CC(C)C)c(=O)c2cc3sc(C)cc3n12	-3.0%	/	19.1%	-3.8%	3.8%	-7.0%
CCCCCN(CCCCC)c1ccc(/C=C/c2ccnc3ccccc23)cc1	/	/	/	-19.2%	-16.1%	/
COc1cc(C(=O)Oc2ccccc2/C=N/NC(=O)c2ccc(Cl)cc2Cl)cc(OC)c1OC	-35.4%	1.6%	16.8%	15.3%	3.0%	2.24µM*
CC(CNC(=O)Cn1ccc2cc(S(=O)(=O)N3CCCCCC3)ccc21)c1ccccc1 (configuration not stated)	-8.1%	/	0.0%	-2.7%	-9.6%	11.2µM*
CCOc1ccc(C(O)c2nccn2Cc2ccccc2)cc1 (configuration not stated)	15.6%	11.8%	-2.1%	16.2%	3.4%	?
Cc1oc(-c2ccc(Cl)cc2)cc1C(=O)O	2.9%	-1.6%	14.1%	8.9%	9.5%	-25.6%
